SMILES strings stand for the structures.

Assay type in all cases: functional
Assay [1] concerns Plasmodium falciparum. Description: GSK_TCMDC: Inhibition of Plasmodium falciparum 3D7 in whole red blood cells, using parasite LDH activity as an index of growth. Test compounds present at 2uM.
Assay [2] deals with Plasmodium falciparum. Put plainly: GSK_TCMDC: Inhibition of Plasmodium falciparum Dd2 in whole red blood cells, using parasite LDH activity as an index of growth. Test compounds present at 2uM.
A further assay relates to HepG2. Put plainly: GSK_TCMDC: Percent inhibition of human HepG2 cell line. Test compounds present at 10uM.

By Inhibition is commonly meant the relative decrease from the control value, in per cent. Higher therefore signals a strong effect. Regarding `CCOc1ccc(C=CC(=O)Nc2ccc3nc(N4CCN(C)CC4)cc(C)c3c2)cc1OC`, the Inhibition in the assay on Plasmodium falciparum [1] is listed as 100%; with Plasmodium falciparum [2] it was 70%; in the assay on HepG2 it was 0%.
The corresponding values for `CN1CCc2cc(I)c(O)cc2C1Cc1ccccc1Cl.Cl` (configuration not stated) are 98%, 96% and 0%.
The corresponding values for `Cc1ccc(NC(=O)NCCCCCN2CCC(c3c[nH]c4ccccc34)CC2)cc1I` are 94%, 5% and 96%.
The corresponding values for `COc1cc(CN2CCC(NC(=O)[C@H](Cc3ccccc3)NC(=O)Nc3ccc(Oc4ccccc4)cc3)C2)ccc1O` (some centres not stated) are 92%, 0% and 10%.
Regarding `O=C(O)C(F)(F)F.c1cc(CN2CCN(CCN3CCOCC3)CC2)cc(-c2ccc(-c3nc4ccccc4[nH]3)cc2)c1`, the results for the Inhibition in the assay on Plasmodium falciparum [1], in the assay with Plasmodium falciparum [2] and with HepG2 were 100%, 100% and 23%, respectively.
As to `CCn1cnc2c(Nc3cccc([N+](=O)[O-])c3)nc(N3CCC(N4CCCCC4)CC3)nc21`, the values for the Inhibition with Plasmodium falciparum [1], in the assay with Plasmodium falciparum [2] and in the assay with HepG2 were 98%, 35% and 31%, respectively.
For `CCCCCN1CCN(Cc2cccc(NC(=O)c3ccc(Cl)c(Cl)c3)c2)CC1.O=C(O)C(F)(F)F` the same measures were 90%, 33% and 24%.
For `CCCCCCCCc1c(C)[nH]c(C)c(Cl)c1=O` the same measures were 96%, 95% and 0%.
As for `CCn1ncc(Cl)c1CN(C)S(=O)(=O)c1ccc2ccccc2c1`, the Inhibition in the assay with Plasmodium falciparum [1] came to 100%; in the assay with Plasmodium falciparum [2], 91%; with HepG2, 16%.

Values taken from ChEMBL document CHEMBL1157539, “Thousands of chemical starting points for antimalarial lead identification” (Nature, 2010).
